Results filed as inconclusive are left out. Active and inactive are the calls of the source. Unless noted, calls come from the whole dose curve; as a rule, active = well fitted curve in the direction sought with a large enough effect in the repeat runs; inconclusive = weak or mixed curves; inactive = no such curve, though single readings can be large; an effect the other way counts as inactive or inconclusive.
How the values were obtained:
[1] = qHTS assay to identify small molecule agonists of the vitamin D receptor (VDR) signaling pathway - cell viability counter screen (AID 743224); settings: VDR-bla HEK293T viability, CellTiter-Glo luminescence, 16 h; series mostly up to 62.6 µM; note: % is set by controls: 0 for no effect and ±100 for the full control effect; nearly all actives have a fitted effect of over 50% in size
Summary of the method: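 Plated VDR-bla cells (4 h, 37C) received compound, incubated 16 h, then LiveBLAzer substrate 2 h RT; CellTiter-Glo added afterwards, luminescence read at 30 min.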

[2] = qHTS assay to identify small molecule agonists of the NFkB signaling pathway - cell viability counter screen (AID 1159515; calls by dose curve; note: % is set by controls: 0 for no effect and ±100 for the full control effect; nearly all actives have a fitted effect of over 55% in size); settings: NFkB-bla ME-180 viability, CellTiter-Glo luminescence, 5 h; series mostly up to 61 µM
Summary of the method: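 Using the same wells as the NFkB reporter read, ME-180 NFkB-bla cells given compounds for 5 hr were assessed for viability via CellTiter-Glo, with luminescence taken after a 30 min room-temperature incubation.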

[3] = qHTS assay to identify small molecule agonists of the endoplasmic reticulum stress response signaling pathway (AID 1159516; active = well fitted activation curve with a large enough effect in the signal ratio in the repeat runs, not every such curve was filed as active; the % refers to the signal ratio; note: % is set by controls: 0 for no effect and ±100 for the full control effect); settings: ESRE-bla HeLa, ER stress beta-lactamase reporter, 5 h; series mostly up to 61 µM
Summary of the method: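 An ESRE-bla HeLa cell assay: compounds were pin-transferred from DMSO onto overnight-plated cells and left 5 hr at 37 C. Substrate was then loaded for 2 hr at room temperature before reading fluorescence at 460 nm and 530 nm.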

[4] = qHTS assay to identify small molecule agonists of the endoplasmic reticulum stress response signaling pathway - cell viability counter screen (AID 1159517; calls by dose curve;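 note: HeLa cells carrying an ER stress response element beta-lactamase reporter; % is set by controls: 0 for no effect and ±100 for the full control effect; nearly all actives have a fitted effect of over 50% in size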); settings: ESRE-bla HeLa viability, CellTiter-Glo luminescence, 5 h; series mostly up to 61 µM
Summary of the method: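 HeLa cells carrying an ESRE-driven beta-lactamase reporter receive compound for 5 hr at 37 C. Cell viability is then gauged with CellTiter-Glo by luminescence, 30 min at room temperature.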

[5] = qHTS assay to identify small molecule antagonists of the retinoid-related orphan receptor gamma (ROR-gamma) signaling pathway - cell viability counter screen (AID 1159520); settings: Tet-on RORgamma CHO cells viability, ATP luminescence, 16 h; series mostly up to 92.4 µM; note: nearly all actives have a fitted effect of over 50% in size; note: potency is the fitted concentration of half-maximal effect
Summary of the method: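 Cytotoxicity was read from cellular ATP (CellTiter-Glo luminescence) after 16 hr at 37 C with 1 uM doxycycline induction. The inducer was added 2 hr after compound transfer to Tet-on ROR gamma CHO cells.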

[6] = qHTS assay to identify small molecule agonists of the AP-1 signaling pathway - cell viability counter screen (AID 1159525; calls by dose curve; note: nearly all actives have a fitted effect of over 55% in size); settings: ME-180 AP-1-bla cells viability, ATP luminescence, 5 h; series mostly up to 76.8 µM
Summary of the method: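 Luminescent ATP readout (Cell Titer Glo, 30 min RT), normalised to DMSO and tetra n-octyl ammonium bromide controls. Cells were ME-180 AP-1-bla in 0.5% dialyzed FBS Opti-MEM, with a 5 h, 37 °C compound exposure.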

[7] = qHTS assay to identify small molecule antagonists of the retinoid acid receptor (RAR) signaling pathway - cell viability counter screen (AID 1159551); settings: C3RL4 cells viability, ATP luminescence (CellTiter-Glo), 6 h; series mostly up to 92.4 µM; note: nearly all actives have a fitted effect of over 35% in size; note: potency is the fitted concentration of half-maximal effect
Summary of the method: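 Retinol-stimulated (1 uM final) C3RL4 cells, compound 6 h, 37 C; readout CellTiter-Glo luminescence (ATP) after 30 min RT incubation.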

[8] = qHTS assay to identify small molecule antagonists of the retinoic acid receptor (RAR) signaling pathway (AID 1159552; note: nearly all actives have a fitted effect of over 50% in size; note: potency is the fitted concentration of half-maximal effect); settings: C3RL4 RARE luciferase reporter, retinol-stimulated, 6 h; series mostly up to 92.4 µM
Summary of the method: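 Overnight-plated C3RL4 reporter cells get compound, then retinol to 1 uM final; plates sit 6 hr at 37 C, 5% CO2. A luciferase reagent is added and light output recorded after 30 min at room temperature.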

[9] = qHTS assay to identify small molecule agonists of the retinoic acid receptor (RAR) signaling pathway (AID 1159553); settings: C3RL4 RARE luciferase reporter, agonist, 6 h; series mostly up to 73.3 µM; note: potency is the fitted concentration of half-maximal effect
Summary of the method: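 Reporter readout comes from luciferase under RARE control in C3RL4 cells; compound exposure lasts 6 hr at 37 C in 5% CO2, and luminescence is recorded following a 30 min room-temperature incubation with reagent.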

[10] = qHTS assay to identify small molecule agonists of the estrogen related receptor (ERR) signaling pathway (AID 1224820); settings: ERR reporter cell line, luciferase agonist mode; series mostly up to 46.1 µM; note: % is set by controls: 0 for no effect and ±100 for the full control effect
Summary of the method: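 ERR reporter cell line (from NTP), 2,000 cells/well, incubated 6 h before compound addition, then 18 h at 37 C. Luminescence measured 30 min after One-Glo reagent at room temperature.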

[11] = test system: estrogen-related receptor alpha (ERRalpha) with PGC-1alpha coactivator, human; test: qHTS assay to identify small molecule antagonists of the estrogen related receptor signaling pathway with the pleiotropic PPARgamma coactivator (PGC) (AID 1224821; calls by dose curve); settings: ERR/PGC reporter cell line, luciferase, antagonist mode; series mostly up to 46.1 µM
Summary of the method: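 PGC/ERR reporter cell line, plated 6 h before compound addition, then exposed 18 h at 37 °C. Luciferase activity read by luminescence 30 min after One-Glo addition; decrease indicates antagonism.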

[12] = qHTS assay to identify small molecule antagonists of the estrogen related receptor signaling pathway with the pleiotropic PPARgamma coactivator (PGC) cell viability counter screen (AID 1224822;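 note: viability read after 17.5 h compound exposure; % is set by controls: 0 for no effect and ±100 for the full control effect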); settings: ERR/PGC reporter cell line viability counter screen; series mostly up to 46.1 µM
Summary of the method: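 PGC/ERR cells were plated at 2,000 per well and allowed 6 h to settle before compound addition. Following 17.5 h at 37 C, CellTiter-Fluor reagent was added and fluorescence was read 30 min later.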

[13] = qHTS assay to identify small molecule agonists of the estrogen related receptor signaling pathway with the pleiotropic PPARgamma coactivator (PGC) (AID 1224823); settings: ERR/PGC reporter cell line, luciferase agonist mode; series mostly up to 46.1 µM; note: % is set by controls: 0 for no effect and ±100 for the full control effect
Summary of the method: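 PGC/ERR reporter cells seeded 6 h, then exposed to compounds (23 nL in DMSO) for 18 h at 37 C. One-Glo luciferase luminescence read after 30 min at room temperature.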

[14] = qHTS assay to identify small molecule antagonists of the vitamin D receptor (VDR) signaling pathway - cell viability counter screen (AID 743225); settings: VDR-bla HEK293T viability, CellTiter-Glo luminescence, 16 h; series mostly up to 61 µM
Summary of the method: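 Cytotoxicity toward the VDR-bla HEK 293T line was scored by ATP-based CellTiter-Glo luminescence, read in the wells already used for the beta-lactamase readout after 16 h compound treatment under 3 nM 1-alpha,25-dihydroxyvitamin D3 stimulation.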

[15] = qHTS assay to identify small molecule agonists of the AP-1 signaling pathway (AID 1159526; calls by dose curve; note: potency is the fitted concentration of half-maximal effect); settings: ME-180 (cervical carcinoma) AP-1-bla reporter, beta-lactamase FRET ratio, 5 h; series mostly up to 76.8 µM
[16] = qHTS assay to identify small molecule agonists of the RXR signaling pathway - cell viability counter screen (AID 1159529); settings: RXR-alpha-bla HEK293T viability, CellTiter-Glo, 16 h; series mostly up to 76.8 µM; note: nearly all actives have a fitted effect of over 50% in size; note: potency is the fitted concentration of half-maximal effect
Summary of the method: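 Tox21 10K compounds were tested for cytotoxicity against GeneBLAzer RXR-alpha HEK 293T cells grown in 2% charcoal-stripped FBS. Exposure lasted 16 hr at 37 C, 5% CO2; viability read by CellTiter-Glo luminescence.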

[17] = molecular target: Retinoic acid receptor RXR-alpha (Homo sapiens) (UniProt P19793); test: qHTS assay to identify small molecule agonists of the RXR signaling pathway (AID 1159527; calls by dose curve; note: % is set by controls: 0 for no effect and ±100 for the full control effect; nearly all actives have a fitted effect of over 35% in size); settings: HEK293T RXRa-UAS-bla, beta-lactamase ratio, 16 h; series mostly up to 76.8 µM
Sequence of Retinoic acid receptor RXR-alpha (Homo sapiens) (P19793 whole entry, looked up): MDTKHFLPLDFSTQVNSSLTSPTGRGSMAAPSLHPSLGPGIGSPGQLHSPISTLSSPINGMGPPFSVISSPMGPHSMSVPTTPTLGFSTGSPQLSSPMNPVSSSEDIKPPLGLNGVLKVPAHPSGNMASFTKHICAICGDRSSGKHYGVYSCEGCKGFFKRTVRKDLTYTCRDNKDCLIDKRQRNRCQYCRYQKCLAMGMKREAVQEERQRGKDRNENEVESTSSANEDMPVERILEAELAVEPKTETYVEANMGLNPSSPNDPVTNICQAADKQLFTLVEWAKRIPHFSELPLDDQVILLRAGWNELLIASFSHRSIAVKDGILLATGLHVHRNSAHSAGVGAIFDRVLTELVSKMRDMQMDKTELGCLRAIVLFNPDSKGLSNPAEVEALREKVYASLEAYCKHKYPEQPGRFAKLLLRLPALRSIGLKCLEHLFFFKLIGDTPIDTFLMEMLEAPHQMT
Summary of the method: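 Reporter activation is measured as beta-lactamase activity via FRET substrate cleavage (emission 460/530 nm) in HEK 293T cells expressing an RXR-alpha-driven bla construct, following 16 hr compound exposure at 37 C.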

[18] = molecular target: Nuclear receptor ROR-gamma (Homo sapiens) (UniProt P51449); test: qHTS assay to identify small molecule antagonists of the retinoid-related orphan receptor gamma (ROR-gamma) signaling pathway (AID 1159521; note: nearly all actives have a fitted effect of over 50% in size; note: potency is the fitted concentration of half-maximal effect); settings: Tet-on RORgamma CHO cells, RORE-luciferase, 16 h; series mostly up to 92.4 µM
Summary of the method: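 Readout: ONE-Glo luciferase luminescence, 30 min at room temperature. System: Tet-on RORγ CHO, RORE-LUC. Sequence: compound 2 h, doxycycline 1 uM final, 16 h at 37 C.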

OCc1cc(C(O)CNCCCCCCOCCCCc2ccccc2)ccc1O (configuration not stated)
inactive: Potency [1] | Potency [2] | Potency [3] | Potency [4] | Potency [5] | Potency [6] | Potency [7] | Potency [8] | Potency [9] | outcome [10] | Potency [11] | outcome [12] | outcome [13]

Cn1c(=O)cc(Oc2ccc(F)cc2F)c2cnc(NCC(C)(C)O)nc21
inactive: Potency [14] | Potency [2] | Potency [3] | Potency [4] | Potency [5] | Potency [6] | Potency [15] | Potency [16] | Potency [7]

CO[C@@H]1[C@H](OC(=O)/C=C/C=C/C=C/C=C/C(=O)O)CC[C@]2(CO2)[C@H]1[C@@]1(C)O[C@@H]1CC=C(C)C
inactive: Potency [1] | Potency [14] | Potency [2] | Potency [3] | Potency [4] | Potency [5] | Potency [6] | Potency [15] | Potency [7]

COc1cc2nc(N3CCN(C(=O)C4COc5ccccc5O4)CC3)nc(N)c2cc1OC (configuration not stated)
inactive: Potency [1] | Potency [14] | Potency [2] | Potency [3] | Potency [4] | Potency [15] | Potency [17] | Potency [16] | Potency [7] | Potency [8] | Potency [9]

COc1cccc(N(C)C(=S)Oc2ccc3c(c2)CCCC3)n1
inactive: Potency [1] | Potency [14] | Potency [2] | Potency [3] | Potency [4] | Potency [6] | Potency [15] | Potency [16] | Potency [8] | Potency [9]

CC1CCC(=O)C1=O (configuration not stated)
inactive: Potency [2] | Potency [3] | Potency [4] | Potency [5] | Potency [15] | Potency [16] | Potency [7] | Potency [8] | Potency [9]

CC(C)OC(=O)C(C)N(C(=O)c1ccccc1)c1ccc(F)c(Cl)c1 (configuration not stated)
inactive: Potency [1] | Potency [2] | Potency [3] | Potency [4] | Potency [5] | Potency [15] | Potency [16] | Potency [8] | Potency [9]

O=C1OC(CN2CCOCC2)CN1/N=C/c1ccc([N+](=O)[O-])o1 (configuration not stated)
inactive: Potency [1] | Potency [14] | Potency [2] | Potency [3] | Potency [4] | Potency [5] | Potency [15] | Potency [17] | Potency [16] | Potency [7] | Potency [9]

CC(=O)c1ccc2c(c1)N(CCCN1CCC(CCO)CC1)c1ccccc1S2
inactive: Potency [2] | Potency [3] | Potency [4] | Potency [6] | Potency [7]
active: Potency [16] 10.7 µM

CC(=O)OC[C@H]1O[C@@H](n2ncc(=O)[nH]c2=O)[C@H](OC(C)=O)[C@@H]1OC(C)=O
inactive: Potency [1] | Potency [14] | Potency [2] | Potency [3] | Potency [4] | Potency [6] | Potency [15] | Potency [16] | Potency [8] | Potency [9]
active: Potency [18] 1.5 µM

CN(C)C(=O)NC1(c2ccccc2)CCN(CC[C@@]2(c3ccc(F)c(F)c3)CN(C(=O)c3ccccc3)CCO2)CC1
inactive: Potency [1] | Potency [14] | Potency [2] | Potency [3] | Potency [4] | Potency [6] | Potency [15] | Potency [7]
active: Potency [16] 45.5 µM

O=C1C(O)=C(O)C(=O)C(O)=C1O
inactive: Potency [1] | Potency [14] | Potency [2] | Potency [3] | Potency [4] | Potency [6] | Potency [15] | Potency [17] | Potency [16] | Potency [7] | Potency [8] | Potency [9]

CN(C)c1ccc(/C=C/c2ccc([N+](=O)[O-])cc2)cc1
inactive: activity change, negative = cytotoxicity [1] -5.5% [at 5.95 µM] | viability change, negative = cytotoxic [14] 7.13% [at 6.95 µM] | activity, negative = cytotoxic [2] -0.218% [at 6.95 µM] | activation [3] -8.84% [at 6.95 µM] | activity change, negative = cytotoxicity [4] 15.7% [at 6.95 µM] | activity change, negative = inhibition [18] 127% [at 8.39 µM] | activation [15] -11.3% [at 6.97 µM] | activation [17] -7.68% [at 6.98 µM] | activity change, negative = cytotoxicity [16] -5.22% [at 6.97 µM] | activity change, negative = cytotoxicity [7] -0.286% [at 8.39 µM] | activity, negative = inhibition [8] 84.6% [at 8.39 µM]
active: Potency [9] 0.219 µM

C[N+]1(CC2COC(c3ccccc3)(C3CCCCC3)O2)CCCCC1 (configuration not stated)
inactive: Potency [1] | Potency [14] | Potency [2] | Potency [3] | Potency [4] | Potency [6] | Potency [15] | Potency [17] | Potency [7]

C[N+]1(C)CCC(OC(=O)C(O)(c2ccccc2)C2CCCC2)C1 (configuration not stated)
inactive: Potency [1] | Potency [14] | Potency [2] | Potency [3] | Potency [4] | Potency [5] | Potency [15] | Potency [16] | Potency [7] | Potency [9]

CC(COCCO)OCCO (configuration not stated)
inactive: Potency [1] | Potency [14] | Potency [2] | Potency [3] | Potency [4] | Potency [6] | Potency [16] | Potency [7] | Potency [8] | Potency [9]

C=C(C)C(=O)OCCOCC
active: Potency [15] 49.2 µM
inactive: Potency [1] | Potency [14] | Potency [2] | Potency [3] | Potency [4] | Potency [6] | Potency [17] | Potency [16] | Potency [7] | Potency [8] | Potency [9]

CCN(CC)c1ccc(C(=C2C=CC(=[N+](CC)CC)C=C2)c2cc(S(=O)(=O)O)ccc2S(=O)(=O)[O-])cc1
inactive: Potency [1] | Potency [14] | Potency [2] | Potency [3] | Potency [4] | Potency [15] | Potency [17]
active: Potency [5] 13.3 µM | Potency [7] 15 µM | Potency [8] 11.9 µM

From PubChem BioAssay (Tox21)
